CBFb RUNX1 block – qHTS Assay for Compounds Blocking the Interaction Between CBF-beta and RUNX1 for the Treatment of Acute Myeloid Leukemia; 230,000 tested, under 10 active; AlphaScreen CBFb-His/RUNX1-biotin binding, biochemical; Potency, µM (doses to about 59.8 µM), inactives show at the highest dose activity, negative = inhibition, usual class: inhibitors; AID 1477, 2009; Runt-related transcription factor 1 (Homo sapiens) + Core-binding factor subunit beta …; note: % of control where 0% means no effect
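AlphaScreen binding: CBFb-His and RUNX1-biotin (30 nM each) preincubated 20 min, compound added for 15 min, then nickel and streptavidin beads for 90 min, all at room temperature. Disruption of the interaction by any mechanism counts as activity.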
RGS12 GoLoco inh – qHTS Assay for Inhibitors of RGS12 GoLoco Motif Activity (Red Fluorophore); Gai1:RGS12 GoLoco peptide FP, rhodamine, 10 min; Potency, µM (doses to about 61.6 µM), inactives show at the highest dose activity, negative = inhibition, actives largely listed as inhibitors; 0.44% of 230,000 active; active = well fitted inhibition curve with a large enough effect, not every such curve was filed as active; inactive = no such curve, though single readings can be large or run the other way; note: potency is the fitted concentration of half-maximal effect; % is set by controls: 0 for no effect and ±100 for the full control effect; nearly all actives have a fitted effect of over 30% in size
TR SRC2 fluor cs – Total Fluorescence Counterscreen for Inhibitors of the Interaction of Thyroid Hormone Receptor and Steroid Receptor Coregulator 2; Potency, µM (highest dose often 106 µM), for inactives: at the top dose fluorescence change, negative = quenching; AID 1479, 2009; TRb/SRC2 Texas Red total fluorescence interference; 0.29% of 280,000 active; active = well fitted curve in either direction with a large enough effect; inconclusive = small, poorly fitted or top-dose-only effect; note: potency is the fitted concentration of half-maximal effect; % is set by controls: 0 for no effect and ±100 for the full control effect
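Human TRb ligand-binding domain at 0.6 uM with 20 nM Texas Red SRC2 peptide in Tris buffer containing 1 uM T3 and 5% DMSO, incubated with compound 5 h at ambient temperature. Total fluorescence (555/632 nm) calculated as parallel + 2 × perpendicular.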
ERG-DNA inh – qHTS for Small Molecule Inhibitors of the ERG Ets/DNA interaction; Transcriptional regulator ERG (Homo sapiens), P11308; fluorescence polarization, His-ERG Ets domain / labelled DNA; Potency, µM (titrated, usually from 76.9 µM), for inactives: top-dose FP activity, negative = inhibition, most hits filed as inhibitors; 0.028% of 370,000 active; active = well fitted inhibition curve with a large enough effect in the polarisation, with a control signal flat; inconclusive = small, poorly fitted or top-dose-only effect, or effect the other way, or a change in a side signal; inactive = no such curve, though single readings can be large or run the other way; the % refers to the polarisation;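 note: polarization taken with two DNA probes labelled with fluorescein and Texas red; potency is the fitted concentration of half-maximal effect; % of control where 0% means no effect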
Target sequence (P11308 whole entry, looked up, the tested form may be a part): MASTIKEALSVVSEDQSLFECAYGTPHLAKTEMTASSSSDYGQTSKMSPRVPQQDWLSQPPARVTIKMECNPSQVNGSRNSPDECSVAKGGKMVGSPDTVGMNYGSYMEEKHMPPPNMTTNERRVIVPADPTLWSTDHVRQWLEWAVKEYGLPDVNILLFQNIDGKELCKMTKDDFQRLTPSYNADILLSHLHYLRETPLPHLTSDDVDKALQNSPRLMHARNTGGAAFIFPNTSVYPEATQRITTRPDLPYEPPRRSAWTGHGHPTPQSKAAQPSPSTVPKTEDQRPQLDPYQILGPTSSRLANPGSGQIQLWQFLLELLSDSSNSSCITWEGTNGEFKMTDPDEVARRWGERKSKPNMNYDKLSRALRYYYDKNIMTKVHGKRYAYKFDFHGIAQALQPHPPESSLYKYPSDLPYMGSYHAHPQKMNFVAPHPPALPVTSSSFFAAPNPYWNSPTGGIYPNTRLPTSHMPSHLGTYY
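His-tagged ERG Ets domain (1 uM in the protein solution; 300mM KCl, 50mM Tris-HCl, 1mM EDTA, 1mM DTT, pH 7.5) received compound, then a probe mix of 5 nM fluorescein-DNA and 100nM Texas-615-DNA. Fluorescence polarization was read for both dyes.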
TRb SRC2 PPI – qHTS for Inhibitors of the Interaction of Thyroid Hormone Receptor and Steroid Receptor Coregulator 2 | Thyroid hormone receptor beta (Homo sapiens), P10828 | TRbeta-SRC2 peptide binding, fluorescence polarization; receptor liganded with 1 µM T3 | Potency, µM (doses to about 106 µM), inactives show at the highest dose activity change, negative = inhibition, hits mostly inhibitors | AID 1469, 2008 | 0.065% of 280,000 active;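 note: potency is the fitted concentration of half-maximal effect; plate controls were bound peptide for no effect and peptide without receptor for full effect; nearly all actives have a fitted effect of over 50% in size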
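A fluorescence polarization screen tested compounds at multiple concentrations against complex formation between 0.6 uM TRb ligand-binding domain and 20 nM Texas Red SRC2 peptide, with 1 uM T3 present; readout after 5 hr.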
* marks the source's active call; other numbers are inactive results; [ ] = remark or other dose. Shown is part of a subset that was picked to be rich in hits. Unless noted, calls come from the whole dose curve; as a rule, active = well fitted curve in the direction sought with a large enough effect; inconclusive = small, poorly fitted or top-dose-only effect, or another doubt; inactive = no such curve, though single readings can be large; an effect the other way counts as inactive or inconclusive.

Results for Cc1nc2ccccc2c(=O)n1CCc1ccccc1 ?
ERG-DNA inh: 2.3%

How did CCCCCCCCCc1ccccc1 do in these assays?
TR SRC2 fluor cs: -2.4%[201 µM]; TRb SRC2 PPI: 7.4%[201 µM]

How did CCCC(=Nc1ccc(N)cc1)C1=C(O)C(C(=O)OC)C(C)(C)CC1=O (centres undefined) do in these assays?
CBFb RUNX1 block: -9.4%; RGS12 GoLoco inh: 14.1µM*; TR SRC2 fluor cs: 44.7µM*[fluorescent]; ERG-DNA inh: inconclusive; TRb SRC2 PPI: 35.5µM*

How did C#CCn1cc(/C=N/NC(=O)COc2cccc3cccnc23)c2ccccc21 do in these assays?
CBFb RUNX1 block: 3.9%; RGS12 GoLoco inh: 0.794µM*; TR SRC2 fluor cs: -2.0%[53 µM]; ERG-DNA inh: -3.4%; TRb SRC2 PPI: -1.3%[53 µM]

How did CCn1c(CSc2n[nH]c(N)n2)nc2cc(C(=O)O)ccc21 do in these assays?
CBFb RUNX1 block: 25.4%; RGS12 GoLoco inh: 3.55µM*; TR SRC2 fluor cs: 35.5µM*[fluorescent]; ERG-DNA inh: 15.8µM*; TRb SRC2 PPI: 28.2µM*

How did O=C(CSc1ncnc2scc(-c3ccccc3)c12)N1CCN(Cc2ccc3c(c2)OCO3)CC1 do in these assays?
CBFb RUNX1 block: -28.4%; TR SRC2 fluor cs: 44.7µM*[fluorescent]; ERG-DNA inh: 31.1%; TRb SRC2 PPI: 4.4%

How did CCn1c(CSc2nnc(-c3cccnc3)n2-c2ccccc2C)nc2cc(C(=O)O)ccc21 do in these assays?
CBFb RUNX1 block: 9.9%; RGS12 GoLoco inh: 3.16µM*; TR SRC2 fluor cs: 39.8µM*[fluorescent]; TRb SRC2 PPI: 11.2µM*

What do the screens show for `Cc1nc(SCC(=O)Nc2ccc(N3CCOCC3)cc2)nc(C)c1C`?
CBFb RUNX1 block: -2.2%; RGS12 GoLoco inh: 0.4%; TR SRC2 fluor cs: -1.3%; ERG-DNA inh: -7.3%; TRb SRC2 PPI: -2.3%

How did Cc1cc(F)ccc1NC(=O)C(c1ccccc1)N1Cc2ccccc2C1=O (centres undefined) do in these assays?
TR SRC2 fluor cs: 4.3%; ERG-DNA inh: 3.3%; TRb SRC2 PPI: -4.9%

What do the screens show for `COCCNC(=O)C1CCN(C(=O)c2cc3sccc3n2Cc2ccc(Cl)cc2)CC1`?
TR SRC2 fluor cs: 28.2µM*[quencher]; ERG-DNA inh: 2.0%; TRb SRC2 PPI: -6.3%

What do the screens show for `Cc1occc1C(=O)NNC(=O)c1ccc(S(=O)(=O)N(C)C)cc1`?
ERG-DNA inh: 5.6%

How did Cn1cc(/C=C2\SC(=S)N(NC(=O)c3cccc(Cl)c3)C2=O)c2ccccc21 do in these assays?
CBFb RUNX1 block: 5.6%; RGS12 GoLoco inh: -41.8%; TR SRC2 fluor cs: 4.0%; ERG-DNA inh: 38.3%; TRb SRC2 PPI: -4.1%

How did CC(C)/C(=N/[N+](C)(C)C)c1ccccc1 do in these assays?
RGS12 GoLoco inh: 2.82µM*

Results for COc1ccc(NC(=O)c2c(NCc3ccc(C)o3)sc3c2CCC(C)C3)c(OC)c1 (centres undefined) ?
TR SRC2 fluor cs: -6.2%; ERG-DNA inh: 0.2%; TRb SRC2 PPI: -1.5%

What do the screens show for `CCCCn1c(N)c(Br)c(=O)[nH]c1=O`?
CBFb RUNX1 block: 9.6%; RGS12 GoLoco inh: 7.3%; TR SRC2 fluor cs: 0.7%; ERG-DNA inh: 11.9%; TRb SRC2 PPI: 6.3%

What do the screens show for `O=C(CCCOc1ccc(Cl)cc1Cl)N/N=C/c1ccccc1O`?
CBFb RUNX1 block: -7.1%; RGS12 GoLoco inh: -6.3%; TR SRC2 fluor cs: 31.6µM*[quencher]; TRb SRC2 PPI: -15.9%[53 µM]

How did CCc1ccc(S(=O)(=O)c2cn(C)c3cc(N4CCCCC4C)c(F)cc3c2=O)cc1 (centres undefined) do in these assays?
TR SRC2 fluor cs: 112µM*[quencher]; ERG-DNA inh: 4.7%; TRb SRC2 PPI: -24.0%

What do the screens show for `Cn1nc(-c2ccccc2)c(N2CCCCC2)cc1=O`?
CBFb RUNX1 block: -2.9%; RGS12 GoLoco inh: 5.3%; TR SRC2 fluor cs: -0.3%; ERG-DNA inh: -11.1%; TRb SRC2 PPI: 3.8%

Results for CCCN(CC(=O)Nc1ccc(F)c(F)c1F)C(=O)C1CC(=O)N(Cc2ccccc2)C1 (centres undefined) ?
ERG-DNA inh: 35.5µM*
